Measurements published in PubChem BioAssay (NCATS).
Results filed as inconclusive are left out. The source made the active and inactive calls. Unless noted, calls come from the whole dose curve; as a rule, active = well fitted curve in the direction sought with a large enough effect; inconclusive = small, poorly fitted or top-dose-only effect, or effect the other way, or another doubt; inactive = no such curve, though single readings can be large or run the other way.

Test system: not listed separately
Assay: qHTS Validation Assay to Find Inhibitors of Chronic Active B-Cell Receptor Signaling (AID 485345; active = well fitted curve in the direction sought with a large enough effect in the main read-out, with a control signal flat, not every such curve was filed as active;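 note: 0% = untreated basal cells and 100% = 10 µM MG-132 proteasome inhibitor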)
Settings: ABC-DLBCL cells, chronic BCR signaling reporter, CBG luciferase; series mostly up to 46.1 µM; activity change: at the top concentration
How it was run: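 TMD8 ABC-DLBCL cells stably carrying doxycycline-inducible IkappaBalpha–green luciferase fusion plus unfused red luciferase; compounds 46 uM to 3 nM, 4 h at 37C with doxycycline. Corrected green/red luminescence ratio normalized to 10 uM MG-132 and basal cell wells; curves fitted.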

| SMILES | activity change |
| --- | --- |
| CCN(CC)CCCN(c1ccccc1)C1Cc2ccccc2C1 | -9.5% (inactive) |
| CNCCCN1c2ccccc2CCc2ccccc21 | 1.77% (inactive) |
| CN1C[C@H](C(=O)N[C@]2(C)O[C@@]3(O)[C@@H]4CCCN4C(=O)[C@H](Cc4ccccc4)N3C2=O)C[C@@H]2c3cccc4[nH]cc(c34)C[C@H]21 | -28.6% (inactive) |
| CSc1ccc(C(=O)c2[nH]c(=O)[nH]c2C)cc1 | -3.96% (inactive) |

Target: Beta-2 adrenergic receptor (Homo sapiens) (UniProt P07550)
Sequence (P07550 whole entry, looked up): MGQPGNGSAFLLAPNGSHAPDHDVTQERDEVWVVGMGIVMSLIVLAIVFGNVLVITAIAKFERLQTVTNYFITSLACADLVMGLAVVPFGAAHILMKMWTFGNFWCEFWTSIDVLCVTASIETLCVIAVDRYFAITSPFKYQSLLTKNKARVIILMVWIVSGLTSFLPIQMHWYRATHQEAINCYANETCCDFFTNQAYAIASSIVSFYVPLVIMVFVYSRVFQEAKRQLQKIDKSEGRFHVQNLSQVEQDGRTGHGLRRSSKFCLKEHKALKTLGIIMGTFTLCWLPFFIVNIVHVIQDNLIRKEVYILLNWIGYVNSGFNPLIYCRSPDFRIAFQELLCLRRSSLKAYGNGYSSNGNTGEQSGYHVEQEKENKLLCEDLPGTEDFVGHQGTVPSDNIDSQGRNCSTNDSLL
Assay: qHTS validation assay of beta-arrestin-biased ligands of beta2-adrenergic receptor (AID 485366); note: 0% is about no effect
Settings: cell-based beta-arrestin recruitment to ADRB2, qHTS; series mostly up to 46.1 µM; activation: at the top concentration
How it was run: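 Compound series up to 46 microM applied to beta2-AR/beta-arrestin Tango cells, 18 hr, 37 degrees C, 5% CO2. Read-out: tTA-driven luciferase luminescence, converted to %Activity; concentration-response curves assigned curve classes.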

| SMILES | activation |
| --- | --- |
| CC(N=C(NC#N)Nc1ccncc1)C(C)(C)C (centres undefined) | -0.0429% (inactive) |
| Cc1ccc(/C(=C\CN2CCCC2)c2ccccn2)cc1 | 0.896% (inactive) |
| NC(=O)c1cn(Cc2c(F)cccc2F)nn1 | 1.15% (inactive) |
| CCN(CC)CCOCCOC(=O)C1(c2ccccc2)CCCC1 | 0.224% (inactive) |
| COCCCC/C(=N\OCCN)c1ccc(C(F)(F)F)cc1 | 0.034% (inactive) |
| Cc1nc2ccccn2c(=O)c1CCN1CCC(C(=O)c2ccc(F)cc2)CC1 | 0.302% (inactive) |
| NC1=NCC2c3ccccc3Cc3ccccc3N12 (centres undefined) | -0.112% (inactive) |
| COC(=O)[C@@H](N)Cc1ccc(O)c(O)c1 | 0.0012% (inactive) |
| CCCN1C[C@H](CSC)C[C@@H]2c3cccc4[nH]cc(c34)C[C@H]21 | 0.436% (inactive) |
| Cc1cccc(C)c1NC(=O)C(C)N (centres undefined) | -0.203% (inactive) |
| COc1ccc([C@@H]2Sc3ccccc3N(CCN(C)C)C(=O)[C@@H]2OC(C)=O)cc1 | 0.351% (inactive) |
| Cc1scc2c1N(C(=O)CN1CCN(C)CC1)c1ccccc1NC2=O | -0.285% (inactive) |
| C[C@]12CCC(=O)C=C1CC[C@@H]1[C@@H]2CC[C@@]2(C)[C@H]1CC[C@]2(O)C(=O)CO | -0.355% (inactive) |
| CCn1cc(C(=O)O)c(=O)c2cc3c(cc21)OCO3 | -0.298% (inactive) |
| CC(C)(C)c1ccc(C(=O)CCCN2CCC(OC(c3ccccc3)c3ccccc3)CC2)cc1 | -0.572% (inactive) |
| CN(C)C/C=C(/c1ccc(Br)cc1)c1cccnc1 | 3.8% (inactive) |
| CN1C(=O)CC[C@H]1c1cccnc1 | 0.944% (inactive) |
| CN(C(=O)CCCOc1ccc2[nH]c(=O)ccc2c1)C1CCCCC1 | 0.2% (inactive) |

| SMILES | activation |
| --- | --- |
| CC(C)(Oc1ccc(CCNC(=O)c2ccc(Cl)cc2)cc1)C(=O)O | -0.142% (inactive) |
| NC(N)=N/N=C/c1c(Cl)cccc1Cl | 2.5% (inactive) |
| CC(=O)[C@@]1(O)CC[C@H]2[C@@H]3CCC4=CC(=O)CC[C@]4(C)[C@H]3CC[C@@]21C | 0.129% (inactive) |
| C[C@@H](O)[C@H]1C(=O)N2C(C(=O)O)=C(SCCN=CN)C[C@H]12 | -0.0947% (inactive) |
| COc1ccc2c(c1OC)C(=O)O[C@@H]2[C@H]1c2c(cc3c(c2OC)OCO3)CCN1C | 1.28% (inactive) |
| C[C@]12CC[C@@H]3c4ccc(O)cc4C[C@@H](CCCCCCCCCS(=O)CCCC(F)(F)C(F)(F)F)[C@H]3[C@@H]1CC[C@@H]2O (some centres undefined) | -0.12% (inactive) |
| CCn1nc(C(=O)O)c(=O)c2cc3c(cc21)OCO3 | -0.411% (inactive) |
| COC(=O)C1=C(C)NC(C)=C(C(=O)OCCN(C)Cc2ccccc2)C1c1cccc([N+](=O)[O-])c1 (centres undefined) | -1.15% (inactive) |
| Brc1c(NC2=NCCN2)ccc2nccnc12 | 1.61% (inactive) |
| CN(C)[C@@H]1C(=O)C(C(N)=O)=C(O)[C@@]2(O)C(=O)C3=C(O)c4c(O)ccc(Cl)c4[C@@H](O)[C@H]3C[C@@H]12 | -0.563% (inactive) |
| CCCCCCCC/C=C\CCCCCCCC(=O)NCc1ccc(O)c(OC)c1 | 0.0301% (inactive) |
| COC(=O)C1=C(C)NC(C)=C(C(=O)OC(C)(C)CN(C)CCC(c2ccccc2)c2ccccc2)C1c1cccc([N+](=O)[O-])c1 (centres undefined) | 0.193% (inactive) |
| C[N+](C)(C)CCCCCCCCCC[N+](C)(C)C | -0.0723% (inactive) |
| CCOC(=O)c1cnc2c(cnn2CC)c1NN=C(C)C | -0.468% (inactive) |
| CCN(CC)CCCN(c1ccccc1)C1Cc2ccccc2C1 | 2.01% (inactive) |
| CN1C[C@H](C(=O)N[C@]2(C)O[C@@]3(O)[C@@H]4CCCN4C(=O)[C@H](Cc4ccccc4)N3C2=O)C[C@@H]2c3cccc4[nH]cc(c34)C[C@H]21 | 0.43% (inactive) |
| CSc1ccc(C(=O)c2[nH]c(=O)[nH]c2C)cc1 | -0.228% (inactive) |
